# Source: PubChem BioAssay
# The source made the active and inactive calls. Unless noted, how the calls were made is not given here.
# Legend:
# [1] = compounds binding Alexa647 anti-His antibody – biochemical, small-molecule microarray, 635 nm fluorescence, artefact control for SMM control protein annotation, primary screen (AID 1128); details: higher = more signal;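 further: score merges feature fluorescence with signal-to-noise for each printed compound spot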
# [2] = tested on: Human papillomavirus type 1a E7 protein (residues 1-88); test: HPV1a E7 small-molecule binders, primary screen, biochemical, small-molecule microarray, residues 1-88, 635 nm (AID 1129); details: small-molecule microarray binding, fluorescence 635 nm; higher = more signal
# [3] = target: Focal adhesion kinase 1 (Homo sapiens) (UniProt Q05397); test: PTK2 protein binding on printed compound slides – biochemical, small-molecule microarray, 635/667 nm fluorescence, BSA, DTT, primary screen (AID 1130); details: 635 nm fluorescence, higher = more signal;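 further: composite of spot emission at 667 nm and signal to noise over triplicate slides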
# Focal adhesion kinase 1 (Homo sapiens), sequence (Q05397 whole entry, looked up): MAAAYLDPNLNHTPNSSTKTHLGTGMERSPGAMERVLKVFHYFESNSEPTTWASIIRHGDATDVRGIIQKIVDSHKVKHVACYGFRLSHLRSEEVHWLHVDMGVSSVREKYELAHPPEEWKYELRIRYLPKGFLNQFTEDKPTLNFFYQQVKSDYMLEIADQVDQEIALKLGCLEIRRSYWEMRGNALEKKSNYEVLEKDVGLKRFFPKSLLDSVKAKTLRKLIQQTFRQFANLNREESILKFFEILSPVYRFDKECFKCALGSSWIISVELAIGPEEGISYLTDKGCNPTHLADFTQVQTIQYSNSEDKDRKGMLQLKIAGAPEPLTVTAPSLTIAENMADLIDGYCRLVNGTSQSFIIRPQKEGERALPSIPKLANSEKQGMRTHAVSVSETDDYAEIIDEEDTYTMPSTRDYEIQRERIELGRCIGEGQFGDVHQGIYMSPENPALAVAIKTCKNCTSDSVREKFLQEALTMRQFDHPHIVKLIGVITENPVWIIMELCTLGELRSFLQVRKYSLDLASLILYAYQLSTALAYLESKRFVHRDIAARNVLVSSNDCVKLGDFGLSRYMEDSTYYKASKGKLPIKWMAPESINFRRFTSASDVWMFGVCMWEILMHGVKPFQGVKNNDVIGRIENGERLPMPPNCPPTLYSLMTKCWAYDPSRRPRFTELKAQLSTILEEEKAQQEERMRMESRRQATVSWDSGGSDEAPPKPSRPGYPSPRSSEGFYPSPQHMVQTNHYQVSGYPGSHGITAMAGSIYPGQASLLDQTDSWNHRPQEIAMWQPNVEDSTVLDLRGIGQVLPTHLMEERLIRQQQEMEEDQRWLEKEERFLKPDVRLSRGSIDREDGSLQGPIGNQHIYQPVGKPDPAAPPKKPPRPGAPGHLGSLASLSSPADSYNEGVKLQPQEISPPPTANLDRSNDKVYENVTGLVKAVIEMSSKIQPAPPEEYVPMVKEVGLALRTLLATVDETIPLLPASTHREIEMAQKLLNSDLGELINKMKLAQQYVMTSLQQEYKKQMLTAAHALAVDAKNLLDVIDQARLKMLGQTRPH
# [4] = tested on: Fibrinogen (Alexa647-labelled); test: Alexa647-fibrinogen binding to printed small molecules – biochemical, small-molecule microarray, 635/667 nm fluorescence, artefact control for SMM control-protein annotation, profiling panel (AID 1131); details: fibrinogen-A647 binding fluorescence, higher = more signal;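 further: z-score merges 667 nm fluorescence with per-spot signal-to-noise over triplicate slides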
# [5] = target: Follistatin (Homo sapiens) (UniProt P19883); test: FST protein binding to printed compounds – biochemical, small-molecule microarray, 635/667 nm fluorescence, primary screen (AID 1132); details: 635 nm fluorescence, higher = more signal
# Follistatin (Homo sapiens), sequence (P19883 whole entry, looked up): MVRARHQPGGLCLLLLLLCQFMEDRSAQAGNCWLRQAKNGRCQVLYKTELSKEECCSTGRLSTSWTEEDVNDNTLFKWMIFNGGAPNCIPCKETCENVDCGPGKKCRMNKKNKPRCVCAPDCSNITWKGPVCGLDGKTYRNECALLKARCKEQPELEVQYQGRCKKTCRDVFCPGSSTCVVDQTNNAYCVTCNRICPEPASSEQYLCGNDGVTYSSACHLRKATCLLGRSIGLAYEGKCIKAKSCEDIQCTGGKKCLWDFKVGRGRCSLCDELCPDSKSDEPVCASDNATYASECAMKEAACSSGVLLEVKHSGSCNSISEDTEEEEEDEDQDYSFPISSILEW
# [6] = target: Fibroblast growth factor 2 (Homo sapiens) (UniProt P09038); test: basic fibroblast growth factor binding to printed compounds – biochemical, small-molecule microarray, 635/667 nm fluorescence, primary screen (AID 1133); details: FGF2, fluorescence 635/667, higher = more signal
# Fibroblast growth factor 2 (Homo sapiens), sequence (P09038 whole entry, looked up): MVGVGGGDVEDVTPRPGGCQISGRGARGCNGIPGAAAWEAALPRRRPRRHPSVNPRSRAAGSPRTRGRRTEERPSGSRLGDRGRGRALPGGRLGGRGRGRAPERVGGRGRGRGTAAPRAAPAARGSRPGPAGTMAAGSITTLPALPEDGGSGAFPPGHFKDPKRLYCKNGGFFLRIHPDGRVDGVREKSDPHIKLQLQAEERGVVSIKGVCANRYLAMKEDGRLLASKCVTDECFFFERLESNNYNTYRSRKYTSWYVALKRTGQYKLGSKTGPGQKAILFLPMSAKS
# [7] = JC-1 mitochondrial potential readout, lung cancer cells – cell-based, A549, JC-1 fluorescence, basal, 24 h, 100 nL, profiling panel (AID 1138); details: higher = more signal;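 further: A549 lung adenocarcinoma cells under basal conditions with no added stimulus; test concentration not given here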
# [8] = tested on: Lefty1; test: Lefty1 protein binding to printed compounds – biochemical, small-molecule microarray, 635/667 nm fluorescence, primary screen (AID 1139); details: fluorescence 635/667, higher = more signal
# [9] = tested on: wheat germ agglutinin (Triticum aestivum), Alexa647-labelled; test: Alexa647-WGA lectin binding to printed small molecules – biochemical, small-molecule microarray, 635/667 nm fluorescence, artefact control for SMM control-protein annotation, profiling panel (AID 1140); details: WGA-A647 binding, 635 nm fluorescence, higher = more signal;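 further: score merges 667 nm feature emission with signal to noise over triplicate slides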
# [10] = target: Luciferin 4-monooxygenase (Photinus pyralis) (UniProt P08659); test: inhibition of purified Photinus pyralis luciferase – biochemical, luminescence, purified enzyme, 2006 set, primary screen (AID 1141); details: purified firefly luciferase, SteadyGlo luminescence, 30 min; higher = more signal, called active from +8 up or from −8 down;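 further: cell-free assay with purified firefly luciferase at 100 ng per well in PBS; test concentration not given here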
# Luciferin 4-monooxygenase (Photinus pyralis), sequence (P08659 whole entry, looked up): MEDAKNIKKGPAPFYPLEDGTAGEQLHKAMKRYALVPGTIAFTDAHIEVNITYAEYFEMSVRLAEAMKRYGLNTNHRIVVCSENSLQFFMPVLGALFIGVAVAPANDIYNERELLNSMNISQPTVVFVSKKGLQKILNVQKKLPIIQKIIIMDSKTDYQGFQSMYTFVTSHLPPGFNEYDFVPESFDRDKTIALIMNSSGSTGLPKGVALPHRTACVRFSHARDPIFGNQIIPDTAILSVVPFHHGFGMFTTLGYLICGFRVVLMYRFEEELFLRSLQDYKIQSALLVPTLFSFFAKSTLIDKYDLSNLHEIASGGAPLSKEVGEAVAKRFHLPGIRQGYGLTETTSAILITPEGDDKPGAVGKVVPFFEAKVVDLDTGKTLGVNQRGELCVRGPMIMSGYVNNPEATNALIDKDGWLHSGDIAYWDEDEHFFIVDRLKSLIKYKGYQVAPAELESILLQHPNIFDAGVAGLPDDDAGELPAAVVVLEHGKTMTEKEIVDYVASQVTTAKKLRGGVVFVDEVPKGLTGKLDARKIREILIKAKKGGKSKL
# [11] = tested on: Wnt5a (protein binding on small-molecule microarray); test: small molecules binding Wnt5a protein – biophysical, small-molecule microarray, 635/667 nm fluorescence, primary screen (AID 1142); details: 635 nm fluorescence, higher = more signal;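 further: fluorescence read at 667 nm with signal to noise per printed feature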
# [12] = ATP-based viability of Huh7 replicon cells – cell-based, CellTiter-Glo luminescence, basal, 48 h, cytotoxicity control for HCV replication inhibitor project, primary screen (AID 1143); details: higher = more signal, called active from +8 up or from −8 down;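 further: Huh7 hepatoma cells carrying a hepatitis C replication reporter with no stimulus; test concentration not given here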
# [13] = Pseudomonas biofilm growth suppression – PAO1 strain, BacTiter-Glo luminescence, LB-PBS, primary screen (AID 1144); details: P. aeruginosa PAO1 biofilm, 12 h, higher = more signal
# [14] = basal CRE-LacZ reporter activity in PC12 – cell-based, unstimulated, primary screen (AID 1145); details: no forskolin, luminescence, 4.5 h, higher = more signal, called active from +8 up or from −8 down
# [15] = forskolin-driven CRE-LacZ activity in PC12 – cell-based, CRE-LacZ reporter, forskolin-stimulated, primary screen (AID 1146); details: luminescence, 4.5 h, higher = more signal, called active from +8 up or from −8 down;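 further: PC12 cells with 6xCRE LacZ reporter stimulated by forskolin 10 µM; beta-galactosidase reporter signal reflecting CREB driven transcription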
# [16] = target: Streptavidin (Streptomyces avidinii) (UniProt P22629); test: compounds binding control protein streptavidin – biophysical, small-molecule microarray, 635/667 nm fluorescence, artefact control for SMM compound annotation, primary screen (AID 1147); details: higher = more signal;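 further: signal reflects streptavidin binding to arrayed compounds as a control protein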
# Streptavidin (Streptomyces avidinii), sequence (P22629 whole entry, looked up): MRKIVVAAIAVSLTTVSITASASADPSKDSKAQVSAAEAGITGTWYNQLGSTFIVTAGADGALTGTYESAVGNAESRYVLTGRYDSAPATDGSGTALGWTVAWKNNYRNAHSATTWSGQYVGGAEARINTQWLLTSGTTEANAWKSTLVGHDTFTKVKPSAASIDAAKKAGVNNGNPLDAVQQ
# [17] = probe aInhba binding on compound microarray – biochemical, small-molecule microarray, 635/667 nm fluorescence, primary screen (AID 1148); details: higher = more signal;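 further: score merges 667nm spot fluorescence with signal-to-noise for antibody binding to printed compounds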
# [18] = target: Torsin-1A (Homo sapiens) (UniProt O14656); test: TOR1A wild-type binding on microarray – cell lysate, small-molecule microarray, lysate, 635/667 nm, primary screen (AID 1149); details: COS7 hTOR1A-WT lysate, 635 nm fluorescence, higher = more signal
# Torsin-1A (Homo sapiens), sequence (O14656 whole entry, looked up): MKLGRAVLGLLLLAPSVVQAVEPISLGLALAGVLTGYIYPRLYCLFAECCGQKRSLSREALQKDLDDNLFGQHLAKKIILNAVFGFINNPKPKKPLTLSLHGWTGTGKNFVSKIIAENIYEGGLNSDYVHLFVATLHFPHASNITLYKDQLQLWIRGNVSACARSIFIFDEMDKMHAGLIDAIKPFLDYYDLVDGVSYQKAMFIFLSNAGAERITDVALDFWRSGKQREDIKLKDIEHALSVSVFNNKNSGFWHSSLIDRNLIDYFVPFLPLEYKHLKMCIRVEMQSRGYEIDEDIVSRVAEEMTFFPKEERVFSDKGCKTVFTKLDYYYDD
# [19] = target: Torsin-1A (Homo sapiens) (UniProt O14656); test: torsin A mutant lysate binding on microarrays – cell lysate, small-molecule microarray, COS7 lysate, 635/667 nm fluorescence, primary screen (AID 1150); details: COS7 hTOR1A mutant lysate, 635 nm fluorescence, higher = more signal;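 further: score pools 667 nm emission and signal to noise measuring lysate protein binding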
# [20] = tested on: Sonic hedgehog protein (Shh); test: Sonic hedgehog microarray binding compounds – biochemical, small-molecule microarray, 635/667 nm fluorescence, primary screen (AID 1151); details: 635 nm fluorescence, higher = more signal;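 further: Shh protein binding to compounds spotted on small-molecule microarray slides; score combines spot fluorescence intensity with signal-to-noise across triplicate slides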
Compound,composite z-score [1],composite z-score [2],composite z-score [3],composite z-score [4],composite z-score [5],composite z-score [6],z-score [7],composite z-score [8],composite z-score [9],z-score [10],composite z-score [11],z-score [12],z-score [13],z-score [14],z-score [15],composite z-score [16],composite z-score [17],composite z-score [18],composite z-score [19],composite z-score [20]
CCCNC(=O)[C@@]1(C)c2ccccc2C(=O)N(c2ccc(C)cn2)[C@H]1c1ccc(CO)cc1,0.0998,-0.268,0.23,-1.78,0.169,-0.465,0.672,-0.0558,-0.311,-0.714 (inactive),-0.297,0.242 (inactive),-0.31 (inactive),1.29 (inactive),-0.0049 (inactive),-0.516,0.0398,0.399,0.266,0.224
CS(=O)(=O)CCOC(=O)C1=CC(c2ccc(CO)cc2)=CC(C2CC2)N(Cc2sc3ccccc3c2Cl)C=C1C(=O)OCCS(C)(=O)=O (stereo not given),1.27,0.795,0.716,0.88,1.28,0.881,2.04,0.851,0.861,-1.86 (inactive),-0.0091,-4.22 (inactive),-1.49 (inactive),1.8 (inactive),-2.66 (inactive),1.95,0.0843,1.24,1.31,1.23
COC(=O)[C@]1(CCS(=O)(=O)c2ccccc2)N=C(c2ccc(OCCCO)cc2)O[C@@H]1c1ccccc1N=[N+]=[N-],3.54,1.27,0.263,0.906,1.39,1.75,-0.447,0.387,1.09,-1.32 (inactive),1.21,-3.71 (inactive),-0.731 (inactive),2.42 (inactive),-0.889 (inactive),1.39,0.438,0.588,0.453,2.09
COCC(=C=CC[C@H](O)c1ccc(OCCO)cc1)CCO,0.434,0.633,-0.225,-0.142,1.41,1.06,0.63,1.56,-0.335,-1.36 (inactive),0.0048,0.287 (inactive),0.163 (inactive),2.44 (inactive),-0.419 (inactive),-0.407,0.138,1.91,0.911,1.96
COc1cc2c(cc1O)C(c1ccc(CN3CCCC3)cc1)N(Cc1cc3c(cc1Br)OCO3)CC2 (stereo not given),-0.381,-0.367,0.171,0.516,0.0395,-0.73,1.11,-0.268,0.688,-1.37 (inactive),-0.116,-3.59 (inactive),-0.587 (inactive),0.389 (inactive),-0.0519 (inactive),0.881,-0.128,-0.231,0.513,-1.01
Oc1ccc2cc[n+](Cc3cc4c(cc3Br)OCO4)cc2c1,-0.706,-1.93,-0.947,-1.38,-0.145,-0.387,0.938,-1.15,0.136,-1.13 (inactive),-0.388,-0.501 (inactive),-0.23 (inactive),-0.788 (inactive),-0.639 (inactive),-0.909,-0.224,-0.896,-0.49,-0.598
COc1ccc(CCNC(=O)[C@@]2(Cc3ccccc3I)c3ccccc3C(=O)N(C3CCCCC3)[C@H]2c2ccc(CO)cc2)cc1,0.362,0.839,0.22,0.434,0.341,-0.199,0.348,0.106,0.177,1.18 (inactive),-0.372,-6.39 (inactive),-1.43 (inactive),-0.0243 (inactive),-1.06 (inactive),0.623,0.0198,-0.57,-0.0979,-0.193
CC(C)C[C@@H]1NC(=O)[C@@H]2C[C@H](C(=O)NCCCCCCN)[C@H](c3cccc(OCCO)c3)N2C1=O,2.25,1.11,0.344,0.662,1.32,0.548,-0.645,1.51,1.1,0.459 (inactive),0.0254,-0.214 (inactive),-1.74 (inactive),-0.675 (inactive),0.348 (inactive),0.919,0.747,0.255,1.73,2
CCCN1C(=O)[C@@]2(Cc3ccccc31)N=C(c1ccc(OCCCO)cc1)O[C@H]2c1ccccc1,0.293,1.17,0.881,0.829,1.23,1.31,1.69,0.256,0.801,-3.25 (inactive),1.16,-3.36 (inactive),0.849 (inactive),2.07 (inactive),-0.0414 (inactive),0.469,-0.016,1.71,1.34,1.01
CCOC(=O)C1=C[C@@H](c2ccccc2)N(S(=O)(=O)c2ccc(C)cc2)[C@H]1c1ccc(OC)cc1,0.546,0.957,0.501,0.935,0.609,0.217,1.77,-0.0395,1.11,1.51 (inactive),0.943,-2.61 (inactive),0.173 (inactive),-0.275 (inactive),-0.0617 (inactive),0.689,0.29,0.162,0.513,-0.0921
COc1ccc([Si](C)(C)[C@H]2[C@H](CC(=O)N(CCO)Cc3ccccc3)O[C@@]3(C(=O)N(C)c4c(Br)cc(C)cc43)[C@@H]2C)cc1,1.19,1.03,-0.0842,-0.009,1.51,1.84,-0.774,1.57,0.61,-0.342 (inactive),0.306,-5.69 (inactive),-1.43 (inactive),9.7 (active),-2.49 (inactive),0.527,-0.128,2.12,1.98,1.72
C=C(/C(=C/C[C@H](OC(=O)c1ccncc1)c1ccc(CO)o1)c1cnc2ccccc2c1)C(C)C,1.29,1.19,0.0621,0.866,1.31,1.18,0.909,1.34,1.08,-2.9 (inactive),0.49,-0.259 (inactive),-0.747 (inactive),1.58 (inactive),0.0737 (inactive),1.42,0.0993,0.353,0.491,1.97
